Assay outcomes from PubChem BioAssay.
Shiga inhibitor: blocks Shiga toxin action in Vero cells | Vero cells, Shiga toxin protein synthesis inhibition reporter | inhibition, % at 38.7 µM | 9.2% of 290,000 active; in the data active = inhibition mostly above about 28%, no sharp cut-off; inactive = mostly below about 43%; note: 0% is about no effect
CHX counter: counter-screen for Shiga toxin inhibitors: cycloheximide protein synthesis inhibition; cell reporter, cycloheximide protein synthesis inhibition counterscreen; 12% of 300,000 active; max response, %; in the data active = max response mostly above about 13%, no sharp cut-off; inactive = mostly below about 14%; note: read at 38.3 µM for the half of the compounds with a filed dose; 0% is about no effect
NS1 function inh: influenza NS1 inhibition. 0.4% of 270,000 active. Potency, µM (highest dose often 46.1 µM), for the others: top-dose activity, positive = more growth; calls by dose curve; note: potency is the fitted concentration of half-maximal effect; actives are rising curves; nearly all actives have a fitted effect of over 50% in size
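A cell-based growth assay was used: compounds that relieve NS1-induced slow growth of budding yeast raise OD600. Assay medium was yeast nitrogen base with ammonium sulphate and -URA supplement, pH 6.0, with 2% galactose.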
Pf growth 48h: P. falciparum growth inhibition at 48 hours (one generation) | P. falciparum luciferase growth in erythrocytes, 48 h | Potency, µM (top dose mostly 28.7 µM), for inactives: top-dose activity change, negative = inhibition, most hits filed as inhibitors | 5.9% of 310,000 active; note: potency is the fitted concentration of half-maximal effect; % is set by controls: 0 for no effect and ±100 for the full control effect
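Compounds are pin-transferred into medium, infected erythrocytes (2% hematocrit, 0.1% parasitemia final) are added, and plates sit one parasite generation at 37 C in 5% CO2. Detection reagent is then added and luminescence measured.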
Pf growth 96h: inhibits malaria parasite growth, 96 h; AID 504834; P. falciparum luciferase reporter growth, 96 h; 6.9% of 320,000 active; Potency, µM (doses to about 28.7 µM), for the others: at the top dose activity change, negative = inhibition, hits mostly inhibitors; note: potency is the fitted concentration of half-maximal effect; % is set by controls: 0 for no effect and ±100 for the full control effect
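Delayed-death screen, second-generation endpoint: infected erythrocytes, 2% hematocrit, 0.05% parasitemia final; 96 hours at 37 C, 5% CO2; luciferase detection reagent; luminescence decrease equals reduced growth.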
The depositor's hits bear a star; i = inactive; ? = inconclusive; / = no result given; [ ] = another dose, or the depositor's remark. Hits are enriched below; roughly 21% of the tested compounds scored in any of these assays. Unless noted, calls come from the whole dose curve; as a rule, active = well fitted inhibition curve with a large enough effect; inconclusive = small, poorly fitted or top-dose-only effect, or another doubt; inactive = no such curve, though single readings can be large or run the other way.

SMILES | Shiga inhibitor | CHX counter | NS1 function inh | Pf growth 48h | Pf growth 96h
CCOC(=O)CC(=O)c1[nH]c(C)c(C(=O)OCC)c1C | 46 | 26* | / | 20% | 40%[5.75 µM]
Cn1cnc2cc(OC(=O)c3ccccc3)ccc21 | 108* | 48* | -53% | 11% | 48%
Nc1nc2n(n1)C(c1ccccc1Cl)CC(c1ccc(F)cc1)N2 (stereo not drawn) | -6 | -3 | 11% | / | 1.7µM*
Cc1nc(-c2cccc(NC(=O)c3ccc(-n4nccc4C)cc3)c2)cs1 | / | / | / | 15% | ?
Fc1ccccc1NC(=S)N1CCC(c2ccccc2)C1 (stereo not drawn) | 164* | 62* | / | 50% | 8%
COC(=O)c1ccccc1N=Nc1c(C)noc1C | 33 | -3 | -5% | 9% | 8%
CCC(NC(=O)CCc1nnc(-c2cc(C)on2)o1)C12CC3CC(CC(C3)C1)C2 (stereo not drawn) | 30 | 18* | -16% | ? | 9%
O=C(c1ccco1)N1CCN(C(=O)c2ccc(COc3ccc4c(c3)CCC4)o2)CC1 | -3 | 1 | -45% | ? | ?
O=C(Nc1c[nH]c(=O)[nH]c1=O)c1cccc([N+](=O)[O-])c1 | -8 | -3 | 14% | 11% | ?
CCOC(=O)c1c(C)[nH]c(O)c1C=Nc1ccccc1 | -8 | -2 | -7% | ? | ?
CCCOc1ccc(C(=O)CCC(=O)OCC(=O)Nc2cc(C)on2)cc1 | 15 | 12 | -5% | 9% | /
Cc1ccc(CNC(=O)CSc2c3c(nc4cc(Cl)ccc24)CCCC3)o1 | -11 | 2 | -47% | 15µM* | -4%
Cc1cc(-c2nnc(CCC(=O)NC(C)c3ccccc3Cl)o2)no1 (stereo not drawn) | -5 | -4 | / | 13% | 23%
Cc1cccc(NC(=O)CNC(=O)c2ccc(-n3cncn3)c([N+](=O)[O-])c2)c1C | / | / | / | 10% | 2%
COCCNC(=S)N(CCc1c(C)[nH]c2ccc(F)cc12)Cc1ccco1 | -6 | 7 | -5% | ? | 3%
Cc1ccc(C)c(-c2nnc(NC(=O)c3ccc([N+](=O)[O-])o3)o2)c1 | / | / | / | 9.3µM* | 9.3µM*
Cc1cccc(-c2cc3nc(C)cc(N4CC(C)CC(C)C4)n3n2)c1 (stereo not drawn) | 6 | 6 | 18% | 21% | 17%
Cc1ccccc1OCCCSc1nc2ccccc2[nH]1 | 27* | 19* | -29% | 7% | 10µM*
O=c1cc(O)c2sc(Nc3cccc(C(F)(F)F)c3)nc2[nH]1 | -1 | 3 | ? | ? | 0%
FC(F)(F)c1cnc(N/N=C/c2ccncc2)c(Cl)c1 | 7 | 8 | -7% | -24% | -16%
O=C(NN=C(Cc1ccccc1)Cc1ccccc1)c1ccccc1F | 91* | 38* | / | 7% | 23%
O=C1c2ccccc2CN1CCSC(=S)N1CCOCC1 | 81* | 74* | -8% | ? | 69%
CN(Cc1ccc(F)cc1)C(=O)COc1ccccc1-c1ccccc1 | 8 | 1 | 0% | -24% | ?
COc1ccc(N2CCN(C(=O)CCc3ccc(S(=O)(=O)NC(C)C)cc3)CC2)cc1 | 20 | -1 | -4% | -22% | -11%
CC(=O)Nc1cccc(OCc2ccc(F)cc2)c1 | 19 | 3 | / | 5%[5.75 µM] | 21%
SMILES | Shiga inhibitor | CHX counter | NS1 function inh | Pf growth 48h | Pf growth 96h
CC(C)OCCCNC(=O)CCCC(=O)Nc1ccc(OCCc2ccccc2)cc1 | 1 | 3 | -17% | -21% | ?
Brc1ccc2[nH]cc(/C=N/N3CCCCC3)c2c1 | 2 | 1 | 0% | 14% | 8%
COc1ccc(CC(=O)N(Cc2ccccc2)c2cccc(C)c2)cc1OC | -12 | -1 | -11% | ? | 10µM*
O=C(CN1C(=O)NC2(CCCC2)C1=O)Nc1ccccc1C(F)(F)F | -12 | -6 | ? | 13% | 4%
COc1ccc(-c2nc(C=O)cs2)cc1 | 39* | 13* | -33% | 19% | 30%
COc1cc(Br)cc2cc(C(=O)N3CCCCC3C)c(=O)oc12 (stereo not drawn) | -2 | -2 | 3% | -14% | /
Clc1ccccc1-c1nnc(-c2ccccc2Cl)o1 | 68* | 32* | -18% | ? | ?
CCOc1ccc(C2c3[nH]c4ccccc4c3CCN2C(=O)Cn2cncn2)cc1 (stereo not drawn) | -15 | -3 | 5% | ? | -10%
CCN(CC)CCCNC(=O)c1nn2c(C(F)(F)F)cc(-c3ccccc3)nc2c1Cl | -28 | -4 | 3% | 0% | ?
C/C(NCc1cccnc1)=C(\C#N)C(=O)NCc1ccccc1 | -18 | -3 | -5% | -4% | -16%
O=C1OC2(c3ccccc31)c1cc(I)c(O)c(I)c1Oc1c2cc(I)c(O)c1I | 16 | -7 | / | 13µM* | 8.3µM*
CC(=O)CCC(=O)O | / | / | / | -2% | -4%
CCCc1cc(NCc2ccccn2)n2nc(C)c(-c3ccccc3)c2n1 | 2 | -1 | -108% | 2.6µM* | 13µM*
COc1ccc(NC(=O)C(c2ccccc2)N(C)C(=O)c2ccc(=O)[nH]c2)cc1 (stereo not drawn) | -3 | -3 | 1% | -1% | 1µM*
O=C(Nc1cccnc1Cl)c1cc(-c2ccc(Cl)cc2)on1 | -3 | -2 | -2% | 24% | -11%
COC(=O)C1=NN(C(=O)c2ccc(C)cc2)C(O)(c2ccc(Cl)cc2)C1 (stereo not drawn) | 3 | -1 | -84% | 2% | 51%
Cc1ccc(NC(=O)N2CCc3ccccc32)cc1 | 20 | 21* | -6% | 406% | i
CCOC(=O)C1(Cc2cccc(OC)c2)CCCN(C(=O)CNC(C)=O)C1 (stereo not drawn) | / | 38* | -7% | 1% | -6%
COc1ccc2occ(C(=O)c3ccc(N)cc3)c2c1 | 71* | 39* | -1% | 341% | 321%
Cc1cc(NC(=O)CSc2nc(C3CC3)nc3sc4c(c23)CCC(C)C4)no1 (stereo not drawn) | / | / | 11% | / | /
O=C(NCCN1CCOCC1)c1ccncc1 | 15 | -3 | -7% | 10% | -13%
Cc1ccc2c(c1)C(N1CCCC1=O)CC(c1ccco1)N2 (stereo not drawn) | 92* | 53* | -72% | 148% | ?
O=C(NCCc1c[nH]c2ccccc12)c1cnc2sccn2c1=O | 84* | 34* | -7% | / | 87%
C#Cc1ccc([C@H]2C=C(C(=O)N3CCN(Cc4ccccc4)CC3)O[C@@H](OCc3ccc(CO)cc3)C2)cc1 | -17 | -2 | 13% | 3.3µM* | 2.3µM*
Cc1cc(/C=C2/NC(=O)N(Cc3ccccc3F)C2=O)c(C)n1C(C)C | 28 | 5 | -4% | ? | 10µM*
